Compounds with a hit are over-represented: about 1.4% of the library has one in this group of screens.
AID504770: growth inhibitors of E. coli YBA685 in a screen for V. cholerae RctB (chromosome II replication) inhibitors; E. coli YBA685 rctB-dependent plasmid, OD600 growth, 3 h; active compounds read low; z-score (no concentration beside the values); 130,000 tested, 0.27% active; AID 504770; in the data active means z-score below about -2, passing the limit was not always enough
MenB inh: blocks the Mycobacterium tuberculosis MenB enzyme; P9WNP5; MenB enzyme assay, absorbance read-out; inhibition, % (no concentration beside the values); 100,000 tested, 0.43% active; in the data active means inhibition above about 21%, passing the limit was not always enough
PV pol inh: poliovirus RNA polymerase inhibition; poliovirus polymerase elongation, fluorescence polarization; active compounds read low; 150,000 tested, 0.66% active; AID 588519; % elongation, % (compound at 16.7 µg/mL); in the data active means % elongation below about 90%
MbtI inh: inhibitors of Mycobacterium tuberculosis siderophore enzyme MbtI. inhibition, % (no concentration beside the values). 100,000 tested, 0.89% active. AID 493033. purified MbtI enzyme, fluorescence intensity read-out; in the data active means inhibition mostly above about 56%, no sharp cut-off; inactive means mostly below about 77%
Target sequence (P9WFX0 whole entry, looked up): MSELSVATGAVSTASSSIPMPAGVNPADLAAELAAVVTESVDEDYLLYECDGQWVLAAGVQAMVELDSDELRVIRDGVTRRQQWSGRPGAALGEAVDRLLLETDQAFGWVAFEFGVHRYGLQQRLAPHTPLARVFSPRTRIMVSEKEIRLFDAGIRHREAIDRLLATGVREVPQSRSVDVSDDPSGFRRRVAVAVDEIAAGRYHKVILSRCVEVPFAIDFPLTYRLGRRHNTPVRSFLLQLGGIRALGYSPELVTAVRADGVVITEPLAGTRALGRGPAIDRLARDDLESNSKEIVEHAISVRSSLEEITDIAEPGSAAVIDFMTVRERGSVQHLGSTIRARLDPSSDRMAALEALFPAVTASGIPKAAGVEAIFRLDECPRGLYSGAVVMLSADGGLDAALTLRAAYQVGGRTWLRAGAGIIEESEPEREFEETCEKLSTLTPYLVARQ
* = called active by the depositor; / = not tested or not shown.

SMILES	AID504770	MenB inh	PV pol inh	MbtI inh
O=C1C=CC(=O)N1c1ccc(-c2cnc(-c3ccc(N4C(=O)C=CC4=O)cc3)nc2)cc1	-0.75	-30	99	75
Cn1ccccc1=S	0.95	-12	101	24
O=C(c1cccs1)c1no[n+]([O-])c1C(=O)c1cccs1	-6.5*	-16	95	60
CN(C)C(=O)ONC(=O)Cc1ccccc1	-3.9*	/	/	/
CCOc1ccc(C2CC(=O)NC(SCC(=O)NC3CCCCC3)=C2C#N)cc1 (stereo not drawn)	0.4	/	/	/
COc1ccc(-c2cn3c(n2)sc2cc(C(=O)NCCCN4CCCCCC4)ccc23)cc1	/	/	100	/
Clc1ccccc1C1SCC2Nc3ccccc3CN21 (stereo not drawn)	-0.75	71*	105	-5
CN(C)S(=O)(=O)c1ccc2c(c1)oc(=O)n2C	1.6	27*	105	5
O=C1COc2ccc(-c3csc(=Nc4ccc(F)cc4)n3/N=C/c3ccc(O)c(O)c3)cc2N1	-0.15	-60	83*	6
Nc1nc(CN2CCCCC2)cs1	-0.75	39*	101	-12
COc1ccc(C=C2C(=O)N(C)C(=S)N(C)C2=O)c(C)c1	-0.75	-56	98	5
COc1ccc(Cn2c(=O)[nH]c3cc(C(=O)NC4CCN(Cc5ccccc5)CC4)ccc32)cc1	1.4	30*	104	7
CC(CC(=O)Nc1cccc(C(F)(F)F)c1)N1CCCC1 (stereo not drawn)	-0.2	/	/	/
CCc1nc2ccc(NC(C)=O)cc2c(=O)n1Cc1ccccc1	-0.3	-18	104	4
C=CCn1c(=O)[nH]c2nc3cc(N=CN(C)C)ccc3nc2c1=O	1.5	-49	-6.0*	6
OCCCc1nc2ccccc2n1Cc1ccc(Cl)cc1	0.4	/	/	/
COc1ccc(C(=O)OCC(=O)c2ccc3[nH]c(=O)[nH]c3c2)c(OC)c1	-0.4	-17	88*	1
Clc1ccc2c(c1)CCN2	-2.2	36*	100	27
Cc1nnc2sc(-c3cccc(NC(=O)c4cccc(F)c4)c3)nn12	-0.95	-18	103	-18
CCC(C)N1CCN(Cc2cc(OC)c(OC)cc2OC)CC1 (stereo not drawn)	1.6	37*	102	4
O=C(O)C1OC(c2cccc(Cl)c2)=NC12CC2 (stereo not drawn)	0.2	-11	98	-6
COC(=O)c1sc(NC(=O)COc2ccc(OC)cc2)c(C#N)c1C	-0.5	-20	83*	/
CCOC(=O)c1sc(N=NC2=C(O)CCCC2=O)c(C(=O)OCC)c1C	0.75	-40	42*	14
CC(C)S(=O)(=O)C1=NSC2=NC(=O)/C(=C\c3ccco3)C(=N)N21	0	-63	79*	15
O=C1CC(Cc2ccccc2)C(=O)N1Cc1ccco1 (stereo not drawn)	-0.2	36*	100	-10
SMILES	AID504770	MenB inh	PV pol inh	MbtI inh
CC(=O)NS(=O)(=O)c1ccc(NC(=O)c2ccc(C)c(C)c2)cc1	-0.7	23*	103	6
COc1ccc(C(=O)N/N=c2/c(=O)c(=O)c3ccccc23)cc1	-0.2	-25	52*	-6
COC(=O)C1CCN(C(c2ccc(F)cc2)c2ccc(F)cc2)CC1	-0.2	20*	100	1
O=C1CS/C(=N\c2nccs2)N1	-2.8*	-28	117	-1
O=C1COc2ccc(C(=O)COC(=O)c3cccc(S(=O)(=O)N4CCCCC4)c3)cc2N1	1.1	6	101	4
CCOC(OCC)n1c(=S)n(C(OCC)OCC)c2ccccc21	0.75	-17	83*	94*
Nc1ccc2c(c1)C(=O)N(CC1CCCO1)C2=O (stereo not drawn)	-0.7	-54	98	-37
CN(C)C(CNC(=O)c1ccccn1)c1ccco1 (stereo not drawn)	-0.2	-43	101	39
O=C1CSC(=S)N1c1cccc(O)c1	-3.1*	/	/	/
CC(=O)n1c(=S)[nH]c2ccccc21	0.1	9	99	101*
CCN1C(=O)C2C=CC=CC2NC1=S (stereo not drawn)	-0.7	4	101	3
CC(C)n1nnnc1SCC(=O)c1ccc(F)cc1	-0.3	28*	101	0
CC(=O)Nc1ccc(C(=O)CSc2nnnn2C(C)C)cc1	0.1	-28	102	10
COc1ccccc1C(=O)Nc1ccc2nc(SCC(=O)Nc3ccc(C)cc3C)sc2c1	0.15	-20	106	/
N#Cc1cnc(SCCc2ccccc2)nc1N	-0.1	33*	105	48
Cc1nc(CSc2nnc(Cc3cccc4ccccc34)n2N)cs1	-3.8	-28	100	57*
COc1ccc(Cn2c(=O)[nH]c3cc(C(=O)N4CCN(c5cccc(Cl)c5)CC4)ccc3c2=O)cc1	/	/	101	/
CN(CC(=O)O)C(=S)c1ccccc1	-0.5	5	76*	54*
O=C(O)c1ccccc1CSc1nc2ccccc2[nH]1	0.6	4	96	56*
CCCCNc1nc2ccccc2n1CC(=O)N1CCc2ccccc21	-0.7	-25	103	-15
Nc1ncc(N=Nc2cc(C(=O)O)ccc2Cl)s1	-0.35	-362	94	50
Cc1ccc(N2CCN(C(=O)c3cnn(-c4ccc(C)c(C)c4)c3C3CCNCC3)CC2)c(C)c1	/	/	74*	/
CC(C)N(C(=O)NC(=O)Nc1ccc(C=C(C#N)C#N)cc1)S(C)(=O)=O	-0.25	-143	88*	13
Cc1csc(-c2ccc(-c3csnn3)cc2)n1	-0.45	/	/	/
Cc1cccc(C(CC(=O)NC2CC2)n2cccc2)c1 (stereo not drawn)	0	3	101	-12
SMILES	AID504770	MenB inh	PV pol inh	MbtI inh
COc1ccccc1/C=C1/SC(=S)NC1=O	0.15	/	107	-2
COc1ccc(CCN2C(=O)C=CC2=O)cc1	-0.25	/	102	93*
CCCCN(Cc1ccccc1)C(=O)C1CCN(Cc2cccc(O)c2)CC1	-0.4	-3	103	/
COc1cccc(Oc2ccc(C(F)(F)F)cc2Nc2nc3ccccc3o2)c1	0	-109	81*	-36
O=C(NCC1CCCCC1)c1cn(-c2ccccc2)nc1-c1cccs1	-0.2	-17	105	34
O=C(NCCO)c1ccc(N2C(=O)CCC2=O)cc1	-0.7	0	102	-18
COc1ccc(CC(=O)NCCSc2c[nH]c3ccccc23)cc1	1.7	/	/	/
CCOC(=O)c1c(NC(=O)COc2ccc(C(C)(C)C)cc2)sc2c1CCCC2	/	/	104	/
COC(=O)c1c(NC(=O)COc2cc(C)c(Cl)c(C)c2)sc2c1CCCC2	/	/	90*	/
OCCn1nc2c3ccccc3nc-2n(-c2ccccc2)c1=S	-0.2	-40	85*	72
Clc1cccc2sc(N3CCCC3)nc12	-0.8	-4	102	-1
O=C1OC(c2ccccc2)=C/C1=C/c1ccccc1	1	/	/	/
O=C(NCC(O)c1ccccc1)Nc1ccc2c(c1)CCO2 (stereo not drawn)	-0.9	-18	104	-6
C=CCn1c(=O)[nH]c2nc3cc(N=CN(C)C)c(C)cc3nc2c1=O	-0.3	-21	88	-4
Cc1ccccc1C=C1C(=O)N(C)C(=S)N(C)C1=O	0.4	-125	98	72*
COc1ccc(/C=C/C(=O)Nc2ccccc2)cc1	-0.75	3	101	13
COc1ccc(C(=S)N2CCC(C)CC2)cc1	0.6	-53	98	72*

Compound activity deposited in PubChem BioAssay by ICCB-Longwood Screening Facility, Harvard Medical School.
